Screens deposited in PubChem by National Center for Advancing Translational Sciences (NCATS).
The sample as a whole holds a higher share of hits than the screen did.
KDM5B inhibitor – KDM5B demethylase inhibition; 2.6% of 220,000 active; Potency, µM (top dose mostly 57.7 µM), hits mostly inhibitors; AID 1347165; KDM5B demethylase, FDH-coupled NADH fluorescence (FDH is formaldehyde dehydrogenase); active = well fitted inhibition curve with a large enough effect; note: nearly all actives have a fitted effect of over 70% in size
Target sequence (Q9UGL1 whole entry, looked up): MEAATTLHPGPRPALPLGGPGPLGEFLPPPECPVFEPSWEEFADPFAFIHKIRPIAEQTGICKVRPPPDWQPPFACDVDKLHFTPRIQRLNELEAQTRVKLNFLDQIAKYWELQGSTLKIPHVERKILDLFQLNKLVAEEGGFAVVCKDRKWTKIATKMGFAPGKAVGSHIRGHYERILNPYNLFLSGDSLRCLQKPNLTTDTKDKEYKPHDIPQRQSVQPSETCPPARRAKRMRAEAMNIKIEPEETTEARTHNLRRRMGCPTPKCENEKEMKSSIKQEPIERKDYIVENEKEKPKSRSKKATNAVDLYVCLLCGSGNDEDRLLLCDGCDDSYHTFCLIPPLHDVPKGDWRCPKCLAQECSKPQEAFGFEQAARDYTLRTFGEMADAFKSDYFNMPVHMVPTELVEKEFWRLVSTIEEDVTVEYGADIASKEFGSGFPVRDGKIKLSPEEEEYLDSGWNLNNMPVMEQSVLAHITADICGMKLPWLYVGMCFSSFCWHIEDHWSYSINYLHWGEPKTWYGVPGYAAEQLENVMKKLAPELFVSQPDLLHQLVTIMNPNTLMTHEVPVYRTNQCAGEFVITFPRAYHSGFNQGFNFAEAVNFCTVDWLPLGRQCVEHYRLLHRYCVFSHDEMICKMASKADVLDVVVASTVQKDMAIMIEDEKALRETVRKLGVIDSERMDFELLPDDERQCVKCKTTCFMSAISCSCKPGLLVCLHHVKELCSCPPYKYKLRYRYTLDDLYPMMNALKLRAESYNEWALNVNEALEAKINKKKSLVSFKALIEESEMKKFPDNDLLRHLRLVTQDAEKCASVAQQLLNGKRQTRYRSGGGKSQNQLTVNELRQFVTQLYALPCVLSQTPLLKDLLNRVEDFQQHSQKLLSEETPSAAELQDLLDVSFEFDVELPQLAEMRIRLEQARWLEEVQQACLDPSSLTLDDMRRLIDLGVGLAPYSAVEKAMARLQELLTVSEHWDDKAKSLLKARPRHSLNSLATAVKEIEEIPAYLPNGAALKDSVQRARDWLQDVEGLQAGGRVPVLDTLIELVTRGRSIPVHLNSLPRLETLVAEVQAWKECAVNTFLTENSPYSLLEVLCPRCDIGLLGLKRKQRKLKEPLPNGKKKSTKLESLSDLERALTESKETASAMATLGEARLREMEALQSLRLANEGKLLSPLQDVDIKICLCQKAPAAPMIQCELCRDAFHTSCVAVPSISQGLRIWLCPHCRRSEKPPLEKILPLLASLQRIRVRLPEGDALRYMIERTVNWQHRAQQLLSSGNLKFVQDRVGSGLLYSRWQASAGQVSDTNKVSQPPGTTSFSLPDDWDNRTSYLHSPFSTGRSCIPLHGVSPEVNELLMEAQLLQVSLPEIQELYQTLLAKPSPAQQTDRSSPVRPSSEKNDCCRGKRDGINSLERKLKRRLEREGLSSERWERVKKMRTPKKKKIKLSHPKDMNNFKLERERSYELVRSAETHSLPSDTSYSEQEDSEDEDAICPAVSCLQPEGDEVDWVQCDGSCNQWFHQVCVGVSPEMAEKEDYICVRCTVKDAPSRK
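Inhibition is measured as reduced NADH fluorescence generation from FDH coupling to formaldehyde release. Truncated KDM5BΔAP at 200 nM final acts on H3K4me3 peptide (12.5 µM in substrate mix) in pH 7.5 HEPES buffer with Tween-20, 30 min, room temperature.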
A number is an active result; n = inactive; ! = repeats disagree.

SMILES	KDM5B inhibitor
O=C(NCCOc1cccnc1)c1cn(Cc2cccc(C(F)(F)F)c2)nn1	n
COCCn1cc2c3c(cccc31)CN(C(=O)CCCc1ccccc1)CC2	25µM
O=C1OCC2(CCN(Cc3cccc(OC(F)(F)F)c3)C2)N1c1ccncc1 (centres undefined)	n
COC(=O)c1cc(Br)ccc1O	n
c1cncc(CN2CC[C@H](c3nnc(Cc4c[nH]c5ccccc45)o3)C2)c1	n
COc1ccc(CN(C)CC(O)COc2ccccc2)c(OC)c1OC (centres undefined)	n
CN1C[C@H](C(=O)NCc2ccncc2)C[C@H]1c1cccc(C(F)(F)F)c1	n
Clc1ccc(Nc2ncc(-c3cccnc3)c3c2OCC3)cc1	31.6µM
COc1ccccc1N1CCN([C@@H]2[C@H](O)[C@H](CO)O[C@@H]2CNC2CCCCC2)CC1	n
c1cc(C2CC2)[nH]n1	n
O=C1NCCCCCCN(C(=O)c2ccsc2)[C@H]2C[C@H](c3nc(-c4cnccn4)no3)C[C@@H]12	n
Cc1ccc(-c2noc([C@@H]3C[C@H](NC(=O)COc4ccccc4)CN3C)n2)cc1	n
O=C(CC1CCCC1)N1CC[C@@H]2COCCN(Cc3ccccc3)[C@@H]2C1	n
Cc1cccc(-c2noc(CCC(=O)N3CCc4c(nc(C)[nH]c4=O)C3)n2)c1	n
CCCNC(=O)Cc1csc2nc(C)c(-c3cc(C)n(-c4cc(Cl)ccc4C)n3)c(=O)n12	28µM
COc1ccccc1CC(=O)NC(C)C(=O)N1CCN(c2ccccn2)CC1 (centres undefined)	28µM
NCCCCN1CCCCC1	n
Cc1cc(C(=O)NC2CC2)c2c(C3CCCNC3)noc2n1 (centres undefined)	n
CCOCC(=O)N1CCCC(c2nc(-c3ccccc3)no2)CCNC(=O)CC1 (centres undefined)	n
O=C(CCc1conc1-c1ccc(F)cc1)NCC1CCCO1 (centres undefined)	n
COc1ccccc1-c1cc(C(=O)N2CCOCC2)nn2cccc12	n
O=C1C[C@@H]2CCN(Cc3ccccc3)C[C@@H]2CCN1C1CCCCC1	n
CC(=O)Nc1ccc(NC(=O)Cn2cccc2-c2nc(-c3ccccc3)no2)cc1	n
COCCNc1nc2c(S(=O)(=O)c3ccc(C)c(C)c3)nnn2c2ccccc12	79µM
CCOc1ccc(-c2nc(C3CC(=O)N(c4ccc(Cl)cc4)C3)no2)cc1 (centres undefined)	32µM
SMILES	KDM5B inhibitor
Cc1ccc(-c2cc(C(=O)NCc3cnn(C)c3)c3cc(Br)ccc3n2)cc1	n
CC(C)(CC(=O)O)CC(=O)N1C[C@@H]2C[C@H](C1)c1ccc(-c3cc4ccccc4s3)c(=O)n1C2	n
COc1ccc(C(=O)N[C@H]2C[C@@H]3CC[C@H]2C3)cc1OC	n
COCCc1noc([C@@H]2CN(Cc3ccc4c(c3)CCO4)C[C@H]2CO)n1	n
Cc1nnc(NC(=O)NCC(C)(C)N2CCN(C)CC2)s1	n
Cc1ccc(C)c(C(=O)NCc2nnc3cc(-c4nc(C5CC5)no4)ccn23)c1	14.1µM
O=C(NCCCN1CCCC1)c1cccs1	n
O=C(Nc1ccc(Cl)cc1)N1CCc2nc(-c3ccc(Cl)cc3)nc(-c3ccccc3)c2C1	n
COc1ccc(C(=O)Nc2ccc3oc(=O)ccc3c2)c(OC)c1	n
COc1ccc(-c2noc(CN3CCCC(C(=O)Nc4ccc(C)cc4)C3)n2)cc1OC (centres undefined)	n
COc1ccc2c(C)c(C(=O)N3CCC(c4nc(C(C)C)no4)CC3)oc2c1	n
FC(F)(F)c1cccc(Nc2ncc(-c3cccnc3)c3c2OCC3)c1	28.2µM
Cc1ccc(C(=O)/C=C/C=C/c2cccs2)cc1	n
Cc1ccc(-c2cc(C(=O)N3CCC(c4cc(CC(=O)O)[nH]n4)CC3)n[nH]2)o1	25µM
CCCN1CCC(N(C)C(=O)NCc2ccccc2F)CC1	n
Cc1ccc(CNC(=S)NNC=O)cc1	n
Cc1cc(N2CCCCCC2)n2nc(-c3ccccc3)c(C)c2n1	n
COc1cc(NC(=O)n2ncc3cc(Cl)ccc32)cc(OC)c1OC	n
CS(=O)(=O)Nc1ccc(C2(C(=O)NCc3cccc(Cl)c3)CCCCC2)cc1	n
O=C(Nc1c(NCc2ccccc2)c2ccccc2oc1=O)c1ccccc1Br	n
COC(=O)C(NC(=O)N1CCc2nc3cc(-c4ccccc4)[nH]n3c(=O)c2C1)C(C)C (centres undefined)	25.1µM
CCOc1cccc2cc(-c3nc(-c4ccc(OC)c(F)c4)no3)c(=O)oc12	n
CC(C)NC(=O)Cn1ccn2nc(-c3ccc(F)cc3)c(CO)c2c1=O	n
CC1(C)CC(=O)C2=C(C1)OC(N)=C(C#N)C2c1ccc(C#N)cc1 (centres undefined)	n
COc1ccc(-c2ccc3ncc(Nc4ccccc4Cl)n3n2)cn1	n
SMILES	KDM5B inhibitor
Cc1nc2cccnc2n1CC1CCCN(S(=O)(=O)c2ccc(F)cc2)C1 (centres undefined)	n
CCCOc1nccnc1NC1CCN(C(=O)c2ccncc2)CC1	28.2µM
CCC1CN(C(=O)c2cnn(-c3ccccc3F)c2C(F)(F)F)CCO1 (centres undefined)	n
Cn1cc(-c2nc(N3CCOCC3)cc3c2CN(c2ccccc2)C3=O)cn1	20µM
Cc1nc(-c2ccccc2)ncc1C(=O)O	n
Cc1ccc2c(C(=O)N3CCCCCC3)cc(NC(=O)C3CCC3)cc2n1	31.6µM
Cc1cc(C)nc(SCc2ccc(C(=O)N3CC[C@@](C)(O)[C@@H](O)C3)o2)n1	n
CN1c2cccnc2CN(CC2CCCCC2)CC[C@H]1CO	28µM
Cc1cc(C)cc(NC(=O)CCn2c(=O)n(C)c3ccccc32)c1	n
Cc1nc2c(c(-c3ccc(O)cc3)n1)CN(Cc1ccc(N(C)C)cc1)CCC2	n
N#C/C(=C\c1ccnc2ccccc12)c1nc2ccccc2s1	n
CC(C)CS(=O)(=O)Nc1ccc([C@H]2OCC(=O)N(Cc3ccc(F)cc3)[C@@H]2CO)cc1	n
Cc1cc(OC(=O)c2cccs2)cc(OC(=O)c2cccs2)c1	n
O=C(Nc1ccccc1-c1ccccc1)c1cc(F)cc(F)c1	n
COC(=O)c1ccc2nc(CO[C@H]3CN(C(C)=O)C[C@H]3F)[nH]c2c1	n
Cc1noc(-c2ccc(OC3CN(C(=O)c4cccc5[nH]ccc45)C3)cc2)n1	28µM
C=CCN(C)C(=O)[C@@H]1Cc2cn(Cc3cc(C)on3)c3cccc(c23)[C@H](CC(C)C)N1	n
O=C(NCc1nnc2ccc(-c3ccc(Cl)cc3)nn12)c1ccc(F)c(F)c1	32µM
CCNC(=O)NCC1CCN(Cc2cc(Cl)cc(Cl)c2)C1 (centres undefined)	n
COCCNC(=O)c1cc(C2CC2)nc2onc(C3CCNC3)c12 (centres undefined)	79µM
O=C(NCC1Cn2cccc2CN1Cc1ccccc1)c1ccoc1 (centres undefined)	28.2µM
CC(C)c1nccn1CCCNC(=O)c1ccc(-c2ccccc2F)nc1	n
O=C(N[C@H]1CCN2C(=O)c3cc(Br)ccc3NC(=O)[C@@H]2C1)c1ccco1	n
COCCn1c(C)nnc1-c1cc(-c2cccc(N(C)C)c2)ccn1	n
